The list is not random: actives were taken first. Their share in the collection is about 17%.
DT40 TDP1 no CPT – qHTS for Inhibitors of human tyrosyl-DNA phosphodiesterase 1 (TDP1): qHTS in cells in absence of CPT. hit rate 15% among 420,000. Potency, µM (series often up to 46.2 µM), hits mostly inhibitors. AID 686978, 2013. DT40 Tdp1-/- hTDP1 cells, no CPT, ATP luminescence, 48 h; further: nearly all actives have a fitted effect of over 55% in size
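DT40 Tdp1-/-;hTDP1 cells, no CPT (DMSO vehicle only), 400 cells/well; compounds pin-transferred; ≥48 hr, 37 °C; CellTiter-Glo 30 min RT dark, luminescence read.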
TGFb inhibitor – blocks TGF-b signaling. HepG2 CAGA-GFP TGF-b/SMAD3 reporter, GFP fluorescence, 18 h; TGF-beta stimulated, 500 pg/mL final. Potency, µM (top dose mostly 46.1 µM), actives largely listed as inhibitors. hit rate 1.2% among 410,000. AID 588855; further: nearly all actives have a fitted effect of over 65% in size
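HEPG2 CAGA-GFP, 1000 cells/well; 2 h settle, 37 C; cpd via pin tool; TGF-b 500 pg/mL final; 18 h, 37 C; GFP imaging ex488/em500-530; %Activity normalised to -TGF-b and +DMSO controls; CRC fit, curve class.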
ATXN2 expr inh – inhibitors of ATXN2 expression. HEK-293 ATXN2-luciferase reporter, luminescence, 24 h. Potency, µM (titrated, usually from 57 µM), hits mostly inhibitors. hit rate 0.72% among 360,000. AID 1745845; further: nearly all actives have a fitted effect of over 55% in size
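ATXN2-luciferase reporter cells (luciferase flanked by upstream and downstream ATXN2 gene portions) were treated 24 h at 37 °C with compounds at up to 57 uM. SteadyGlo luminescence gave expression; GF-AFC fluorescence gave viability.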
TDP1 cell CPT – DT40-hTDP1 cell growth loss with CPT; Potency, µM (series often up to 46.2 µM), hits mostly inhibitors; AID 686979; hit rate 12% among 420,000; chicken DT40 Tdp1-/-;hTDP1 cells + 20 nM CPT, ATP luminescence, 48 h; further: nearly all actives have a fitted effect of over 55% in size
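Chicken DT40 Tdp1-/- cells stably complemented with human TDP1 were seeded at 400 cells/well in medium containing 20 nM camptothecin, exposed to pin-transferred compounds, and grown at 37 °C for at least 48 hr. Viability was read as ATP luminescence.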
HepG2 tox – kills HepG2 cells in TGF-b inhibitor counter-screen. Potency, µM (titrated, usually from 46.1 µM), usual class: cytotoxic. HepG2 CAGA-GFP viability, ATP luminescence, 18 h. AID 588856. hit rate 0.76% among 410,000
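CellTiter-Glo luminescence gave cytotoxicity after 18 hours at 37 degrees C. The cells were HepG2 CAGA-GFP in 1% FBS DMEM, stimulated with 500 pg/mL TGF-beta after compound addition. %Activity was normalised to no-cell wells (complete cell-killing) and DMSO (no toxicity), and curves were fitted and classified.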
ATXN viability – cell viability loss in ATXN counter-screen. S2 cells (HEK-293 line with an ATXN2-luciferase reporter) viability, CellTiter-Fluor protease fluorescence, 24 h. AID 651635. hit rate 0.49% among 400,000. Potency, µM (top dose mostly 56.7 µM), hits mostly cytotoxic; further: nearly all actives have a fitted effect of over 40% in size
Of the large screens only hits and unclear results are named; the others gave an inactive call. The call rests on the fitted dose curve; in most records, active means well fitted curve in the direction sought with a large enough effect; inconclusive means small, poorly fitted or top-dose-only effect, or another doubt; inactive means no such curve, though single readings can be large; an effect the other way counts as inactive or inconclusive.

O=C(Nc1ccccc1O)c1c(O)c2c([nH]c1=O)CCCC2	DT40 TDP1 no CPT inconclusive, TGFb inhibitor 12.6µM, TDP1 cell CPT inconclusive, ATXN viability inconclusive
O=C(Nc1cccc(F)c1)N(Cc1ccc(Cl)cc1)CC(O)C(F)(F)F (centres undefined)	DT40 TDP1 no CPT 26µM, TGFb inhibitor inconclusive, ATXN2 expr inh inconclusive, TDP1 cell CPT inconclusive, ATXN viability inconclusive
CC(C)Cn1c(SC(C)C(=O)Nc2ccc(N3CCOCC3)cc2)nc2ccccc21 (centres undefined)	DT40 TDP1 no CPT inconclusive (no result: ATXN2 expr inh)
CCOc1ccc(S(=O)(=O)c2cn(Cc3ccccc3C)c3ccc(OC)cc3c2=O)cc1	DT40 TDP1 no CPT 12µM, TDP1 cell CPT 15µM
Cc1ccn2cc(-c3cccc(NS(C)(=O)=O)c3)nc2c1	none
CC1(C)C(=O)C=C[C@@]2(C)C1C=C[C@@]1(C)C2CC[C@@]2(C)C(c3ccoc3)OC(=O)C3OC312 (some centres undefined)	DT40 TDP1 no CPT 11.6µM, TDP1 cell CPT 16.4µM (no result: TGFb inhibitor, ATXN2 expr inh, HepG2 tox, ATXN viability)
CCN(C(=O)c1oc2ccc(S(=O)(=O)N3CCCCCC3)cc2c1C)c1ccccc1	DT40 TDP1 no CPT 15µM, TGFb inhibitor inconclusive, ATXN2 expr inh inconclusive, TDP1 cell CPT 23µM, ATXN viability inconclusive
Cc1c(Cl)cccc1NC(=S)N1CCN(c2ccc([N+](=O)[O-])cn2)CC1	none (no result: ATXN2 expr inh)
O=C(Cn1cccn1)N1CCCC(N2CCN(Cc3ccc4c(c3)OCO4)CC2)C1 (centres undefined)	none
CC1(C(=O)NCc2ccc(Cl)cc2)CCN1C(=O)Cc1cccc2ccccc12 (centres undefined)	DT40 TDP1 no CPT inconclusive, TGFb inhibitor inconclusive, TDP1 cell CPT inconclusive, ATXN viability inconclusive
CC(=O)Nc1ccc(-c2ccnc3c2CC(C(=O)NCCc2ccccc2)O3)cc1 (centres undefined)	DT40 TDP1 no CPT inconclusive, TDP1 cell CPT inconclusive
Cc1nnc(N2C(=O)c3oc4ccccc4c(=O)c3C2c2ccc(Cl)cc2)s1 (centres undefined)	none
CCOc1ccc(C(=O)NC(=S)Nc2ccccc2N2CCC(C)CC2)cc1[N+](=O)[O-]	DT40 TDP1 no CPT 16.4µM, TDP1 cell CPT inconclusive
COc1cc(/C=C2\SC(N)=NC2=O)ccc1O	DT40 TDP1 no CPT 4.6µM, TGFb inhibitor inconclusive, ATXN2 expr inh inconclusive, TDP1 cell CPT 12µM, ATXN viability inconclusive
CCn1ccc2cc(S(=O)(=O)N3CCC(C(=O)NCC(C)c4ccccc4)CC3)ccc21 (centres undefined)	DT40 TDP1 no CPT inconclusive, TGFb inhibitor inconclusive, TDP1 cell CPT 23µM
COc1ccc(C(=O)/C=C/c2ccc(OC)c(CN3CCOCC3)c2)cc1	DT40 TDP1 no CPT 23µM, TGFb inhibitor inconclusive, TDP1 cell CPT inconclusive, ATXN viability inconclusive
N=c1n(CC(=O)O)c2ccccc2n1Cc1ccccc1Cl	none
O=C([C@H](O)c1ccccc1)N1CCC[C@H]1CO	none
Cc1ccc(C)c(N2CCN(C(=O)c3cc(S(=O)(=O)N4CCCCC4)cn3C)CC2)c1	DT40 TDP1 no CPT 18µM, TDP1 cell CPT 21µM
CCn1c(=N)n(CC(O)c2ccco2)c2ccccc21 (centres undefined)	none
Cc1ccc(C(=O)OCn2ncc(Cl)c(Cl)c2=O)cc1	DT40 TDP1 no CPT 2.59µM, TGFb inhibitor inconclusive, ATXN2 expr inh inconclusive, TDP1 cell CPT 1.84µM (no result: ATXN viability)
CC(C)(C)c1ccc(C(=O)NC2(C(F)(F)F)C(=O)Nc3c2c(=O)[nH]c(=O)n3-c2ccccc2)cc1 (centres undefined)	none
CCN(CC)S(=O)(=O)c1cc(C(=O)Nc2ccccc2[N+](=O)[O-])ccc1Cl	DT40 TDP1 no CPT 16µM, TGFb inhibitor 16µM, TDP1 cell CPT inconclusive
c1ccc(-c2c[nH]c3[n+]2CCCCC3)cc1	DT40 TDP1 no CPT 9.2µM
Cc1ccc(CNC(=O)c2oc3ccc(S(=O)(=O)N4CCC(C)CC4)cc3c2C)cc1	DT40 TDP1 no CPT 16µM, TGFb inhibitor inconclusive, TDP1 cell CPT inconclusive
